Here are results for 68 compounds from ChEMBL document CHEMBL4513216, “Probing the Open Global Health Chemical Diversity Library for Multistage-Active Starting Points for Next-Generation Antimalarials” (ACS Infect Dis, 2020).

Out of some 68,000 compounds screened, about 2,700 (4%) showed an effect of 50% or more. For the sample, strong results were picked, then their nearest neighbours and some compounds at random.

In this assay the test system is Plasmodium berghei. Kind of assay: Screen against P. berghei liver stage (PbLuc), transformed with Luciferase, at 2uM. The following applies: tested at 2 uM. Type of assay: functional, HepG2.
As to `Cc1ccc2nc(C(=O)N3C[C@@H](C(=O)O)[C@H](c4cccnc4)C3)cn2c1`, the INHIBITION was determined as 1.52%.
The result for `CCOCCC(=O)Nc1cccc(Cl)c1C(N)=O` reads 56.89%.
The same measure for `CN(C)C(=O)Cc1ccccc1NCc1nc(Cc2ccccc2)no1`: -12.95%; for `CCC(CC)NC(=O)c1ccc2c(c1)C(c1nc[nH]n1)CN2S(C)(=O)=O` (stereo not drawn): 36.34%.
The result for `Cc1cc(CN2CCC(CNC(=O)Cc3ccc(F)cc3)C2)[nH]n1` (stereo not drawn) reads -73.43%; that for `COc1ccc2c(c1)CC(NCCCn1cc(C)cn1)CC2` (stereo not drawn), -0.75%.
Consider `Cc1nc(-c2ccco2)ccc1C(=O)NCCCN1CCOCC1`, for which the INHIBITION worked out at -48.23%.
The result for `O=C(CN1CCOC(CNc2cccnn2)C1)NCc1cccs1` (stereo not drawn) reads -48.41%; that for `CS(=O)(=O)c1cc(Cl)cnc1C1CCN(C(=O)C2CC2)CC1`, -14.56%; that for `Cc1ccc(-c2cnc(CCC(=O)NCCN3CCOCC3)o2)cc1C`, 59.03%.
The result for `c1csc(-c2nc(CN3CCOC(Cn4cccn4)C3)co2)c1` (stereo not drawn) reads -25.44%; that for `CCN(CC1CCOC1)C(=O)c1ccccc1N1CCOCC1` (stereo not drawn), -45.72%.
The same measure for `O=C(c1ccno1)N1CCO[C@@H]2CC(COCc3ccccn3)C[C@H]21` (stereo partly drawn): 43.24%; for `O=C(CN1CCOc2ccccc2C1)NCc1cc2n(n1)CCNC2`: 5.75%; for `c1cncc(OCc2n[nH]c3c2CN(Cc2cccs2)C3)c1`: 14.94%.
As for `COc1cccc(CC(=O)N2CC[C@@H](OC)[C@@H]2Cc2cccnc2)c1`, the INHIBITION was 8.18%.
The result for `Cc1nc(C)n(C2CCCN(C(=O)c3ccc4c(c3)COC4)C2)n1` (stereo not drawn) reads 2.08%; that for `c1coc(CN2CCn3c(CN4CCOCC4)nnc3C2)c1`, 8.99%.
The result for `Cc1nc(C)n(CC2CCCN(Cc3noc(C)n3)C2)n1` (stereo not drawn) reads 17.31%; that for `CN1CCC(O)(CNC(=O)c2cc(COc3cccc(F)c3)[nH]n2)CC1`, -13.79%; that for `c1cnc(-c2nc(CN3CCCC(N4CCCC4)C3)cs2)nc1` (stereo not drawn), -44.96%.
As for `CN1C[C@@H](F)[C@@H](OCc2nc3ccc(C#N)cc3[nH]2)C1`, the INHIBITION amounted to 52.91%.
The result for `CCOc1ccc(C(=O)N2CCCC2c2cnn(C)c2)cn1` (stereo not drawn) reads -1.02%; that for `c1ncn(Cc2nnc(C3CCN(CC4CC4)CC3)n2C2CC2)n1`, 30.96%; that for `Cc1cc(C(=O)NCCN2CCCCCC2)nn1C(C)(C)C`, -5.98%.
Turning to `CC(C)c1noc(CCC(=O)NC(C)c2nnc3n2CCC3)n1` (stereo not drawn), the INHIBITION is reported as 45.48%.
The result for `CC(CN(C)C)Nc1nc(O)cc(Cc2ccccc2F)n1` (stereo not drawn) reads 21%.
The result for `O=c1ccc2c(n1Cc1cccnc1)CCN(Cc1ccoc1)CC2` reads 0.13%; that for `Cc1nn(C)c2c(N3CCN(C(=O)C(C)C)CC3)ncnc12`, 31.57%; that for `CC(C)c1nccc(C2CC(=O)Nc3n[nH]c(C4CCC4)c32)n1` (stereo not drawn), 53.33%.
The same measure for `O=C1CC2(CCN(Cc3ccco3)C2)CN1c1ccc2c(c1)OCO2` (stereo not drawn): 14.06%; for `CCC1=NC(SCC(=O)c2ccccc2)c2cc(CC)sc2N1` (stereo not drawn): 63.79%.
For the compound `CNC(=O)[C@H]1C[C@H]2OCC[C@H]2N(Cc2cccc3ccccc23)C1`, the INHIBITION was 16.6%.
The result for `CC(=O)N1CCC(C(=O)c2cc(C)cnc2N)CC1` reads 27.16%.
On to `O=C(c1ccc(Br)o1)N1CCN(Cc2ccc(F)cc2)CC1`, for which the INHIBITION was 10.22%.
The result for `O=C(c1cccn1Cc1cccs1)N1CCN(C(=O)C2CC2)CC1` reads -72.53%; that for `O=C(CN1CC(c2nc(-c3ccco3)no2)C1)NCc1ccc(F)cc1`, 25.69%; that for `COCCNC(=O)CSCc1nc(O)c2cc(C(C)C)sc2n1`, -43.28%.
Take `CCOC(=O)N1CCC(NC(C)c2ccccc2-n2cccn2)CC1` (stereo not drawn): the INHIBITION was determined as 52.89%.
The same measure for `Cc1ccc(-c2ccc(Cl)nn2)cc1S(=O)(=O)N1CCOCC1`: 4.88%; for `Cc1noc(C)c1CN1CCN(C(C)c2nc(C3CC3)no2)CC1` (stereo not drawn): 33.22%.
The result for `CC(=O)N1CCC2(CC1)CN(CC(C)C)CC21CCNC1=O` (stereo not drawn) reads 63.35%.
In the case of `CCCc1noc(CCCC(=O)N2CCCC2c2cnn(C)c2)n1` (stereo not drawn), the INHIBITION is listed as 54.99%.
The same measure for `CC(=O)N[C@@H]1CN(C2CCN(c3cccc(C)c3C)CC2)C[C@H]1C(C)C`: 29.13%; for `Cn1ccnc1CN1CCOC(Cn2cccn2)C1` (stereo not drawn): 7.01%; for `COc1ccc(NC(C)c2ccc(C#N)cc2)cc1N1CCCC1=O` (stereo not drawn): -50.8%.
For the compound `CCn1cnnc1CNC(=O)N1CCCCCC1`, the INHIBITION came out at -8.32%.
The result for `O=C(c1ccncc1)N1CCCn2c(CN3CCCC3)nnc2C1` reads 23.14%.
The result for `COc1ncccc1CNC1CCc2c(ccc(=O)n2CC2CC2)C1` (stereo not drawn) reads 24.04%; that for `O=C1CO[C@@H]2CN(CC3CC3)C[C@H]2N1Cc1cccc(F)c1`, 52.81%.
The result for `CC(C)c1[nH]c2ncccc2c1CN1CCOCC1` reads 68.53%; that for `Cn1nccc1-c1nc2c(cc1C(=O)O)CCN(C(=O)C1CC1)CC2`, -28.2%.
Take `CN(C)C(C(=O)NCCn1cccc1)c1cccc(F)c1` (stereo not drawn): the INHIBITION amounted to 3.58%.
The same measure for `O=C(NCc1cccnc1N1CCCCC1)c1ccc2cc[nH]c2c1`: 15.75%.
The result for `CCOc1ncccc1CNCc1c(C(C)C)nn(C)c1N(C)C` reads 74.35%; that for `CCC(C)C(=O)Nc1ccc(CCN2CCOCC2)cc1` (stereo not drawn), 31.65%.
As to `Cc1nn(C)c(N2CCOCC2)c1CNC(C)c1ccco1` (stereo not drawn), the INHIBITION was -39.37%.
With `C[C@@H]1CN(Cc2nc(C(N)=O)no2)CC[C@@]1(O)C1CCOCC1`, the INHIBITION amounted to 26.14%.
The result for `O=C(Cc1ccc(CO)cc1)N1CCN(c2ccccc2Cl)C(=O)C1` reads 47.76%; that for `CCCc1noc(C2CC(=O)N(Cc3ccccc3)C2)n1` (stereo not drawn), 39.58%; that for `CNC(=O)CN1CCCC12CCN(C(=O)c1ccoc1)CC2`, 23.09%.
In the case of `O=C(Nc1cccc(CNCc2csc(Br)c2)c1)C1CC1`, the INHIBITION is -0.64%.
The same measure for `CCC1CN(CCC(=O)N(C)C)CCN1CCOC` (stereo not drawn): -7.41%; for `Cn1cnnc1S(=O)(=O)C1CCN(S(=O)(=O)c2ccc(F)c(Cl)c2)CC1`: 60.09%.
The same measure for `Cc1[nH]nc(CCC(=O)N2CCOC(CCc3ccccc3)C2)c1C` (stereo not drawn): -18.99%.
As to `COCC[C@]1(O)CCN(Cc2nc(C)cs2)C[C@H]1C`, the INHIBITION is on record as -9.15%.
The same measure for `CCc1nnc2n1CCN(C(=O)CN(CC)CC)C2`: 58.05%; for `Cc1cccc(CN2C[C@@H]3CN(C(=O)NC(C)C)C[C@@H]3C2=O)n1`: 35.34%.
